# Test results: PubChem BioAssay (Tox21)
# Values joined by “and” are separate entries in the source; they are usually repeats but may differ in a detail not shown here. Identical values can stand only once. Inconclusive results are not listed. Entries that show only a call come without a potency. The source holds several records for some structures; these can differ, active in one and inactive in another. Unmarked numbers belong to inactive results. Active and inactive are the calls of the source. The call rests on the fitted dose curve; in most records, active means well fitted cell-killing curve with a large enough effect in the repeat runs; inconclusive means weak or mixed curves, or effect the other way; inactive means flat fitted curve, though single readings scatter.
# What was measured:
# [1] = cAMP Responsive Elements (CRE) small molecule antagonists, cell-based qHTS assay: qHTS cell viability counter screen (AID 2060913); further: nearly all actives have a fitted effect of over 40% in size
# Summary of the method: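 HEK293T CRE-bla, 2,000 cells/well, 18 h preincubation; cpd in DMSO + NKH477 0.25 uM final, 3 h 37 C/5% CO2; LiveBLAzer 2 h RT, then CellTiter-Glo 30 min RT, luminescence.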
# [2] = cAMP Responsive Elements (CRE) small molecule agonists, cell-based qHTS assay: qHTS cell viability counter screen (AID 2060914);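 further: viability read after 3 h of compound exposure; nearly all actives have a fitted effect of over 50% in size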
# Summary of the method: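 CRE-bla HEK293T cells in 10% dialyzed FBS medium were exposed to compounds for 3 h at 37C after 18 h plating. CellTiter-Glo was then added in the same wells, and luminescence was read after 30 min at room temperature.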
# Potency means the concentration at half of the fitted maximal effect.
smiles,measurement,setting,value
CC(C)(Oc1ccc(Cl)cc1)C(=O)OCCCOC(=O)C(C)(C)Oc1ccc(Cl)cc1,Potency,[1],inactive
CC[C@H](c1ccc(O)cc1)[C@@H](CC)c1ccc(O)cc1,Potency,[1],inactive
Nc1ccc(C(=O)O)cc1,Potency,[1],inactive
CCCCNC(=O)NS(=O)(=O)c1ccc(C)cc1,Potency,[1],inactive
CCN(CC)C(=O)c1cccc(C)c1,Potency,[1],inactive
CC=O,Potency,[1],63.9 µM (active)
CC(=O)OCCOC(C)=O,Potency,[1],inactive
CCc1cccc(CC)c1NC(=O)CN(CC(=O)O)CC(=O)O,Potency,[1],inactive
C=COCC(C)C,Potency,[1],inactive
Cc1cc2c(cc1C(F)(F)F)N(C(=O)Nc1ccc(Oc3cccnc3C)nc1)CC2,Potency,[1],inactive
C=CCOC(=O)c1ccc(C(=O)OCC=C)c(C(=O)OCC=C)c1,Potency,[1],inactive
CC1=NN(c2cccc(S(=O)(=O)O)c2)C(=O)C1,Potency,[1],inactive
O=C(Nc1ccccc1)c1cc([N+](=O)[O-])ccc1Cl,Potency,[1],inactive
CCCCCCCCCCCC[N+](C)(C)C,Potency,[1],54.3 µM (active) and 61.1 µM (active) and 68.6 µM (active)
S=c1[nH][nH]c(=S)s1,Potency,[1],inactive
N=C1C=CC(=C(c2ccc(N)cc2)c2ccc(N)cc2)C=C1,Potency,[1],50.8 µM (active)
N=C1N=C(N)c2ccccc21,Potency,[1],inactive
CCN(CC)CCNC(=O)c1ccc(NC(C)=O)cc1,Potency,[1],inactive
same,Potency,[2],inactive
C[Si]1(C)O[Si](C)(C)O[Si](C)(C)O1,Potency,[1],inactive
CCCCCCCCCCCCCC[P+](CCCC)(CCCC)CCCC (tested in a mixture with another compound),Potency,[1],2.45 µM (active)
CCN=c1cc2oc3cc(NCC)c(C)cc3c(-c3ccccc3C(=O)OCC)c-2cc1C,Potency,[1],68.3 µM (active) and 50.8 µM (active)
CC(=O)c1cc2ccccc2s1,Potency,[1],inactive
O=C(Nc1ccccc1)OCC(CN1CCCCC1)OC(=O)Nc1ccccc1 (stereo unspecified),Potency,[1],inactive
CC(C)(c1ccc(Oc2ccc3c(c2)C(=O)OC3=O)cc1)c1ccc(Oc2ccc3c(c2)C(=O)OC3=O)cc1,Potency,[1],inactive
same,Potency,[2],inactive
CC(C)=CCCC(C)C=O (stereo unspecified),Potency,[1],inactive
c1ccc(-c2nc[nH]c2-c2ccccc2)cc1,Potency,[1],inactive
O=[Se](O)O,Potency,[1],61.2 µM (active)
same,"viability change, negative = cytotoxic",[1],6.01% [at 18.9 µM]
same,Potency,[2],15.4 µM (active)
same,"activity change, negative = cytotoxicity",[2],25.7% [at 18.9 µM]
C=Cc1ccc(S(=O)(=O)O)cc1,Potency,[1],inactive
NCc1cccc(C2CCN(C(=O)c3ccc(C#Cc4ccccc4F)o3)CC2)c1,Potency,[1],68.6 µM (active)
CO/N=C1\CN(c2nc3c(cc2F)c(=O)c(C(=O)O)cn3C2CC2)CC1CN (stereo unspecified),Potency,[1],inactive
CCS(=O)(=O)c1ccc(OC)c(C(=O)OC)c1,Potency,[1],inactive
CCC(=O)OC/C=C(\C)CCC=C(C)C,Potency,[1],inactive
same,Potency,[2],inactive
CC(C)C(=O)OCC(C)(C)C(O)C(C)C (stereo unspecified),Potency,[1],inactive
CCC(=O)OC/C=C/c1ccccc1,Potency,[1],inactive
same,Potency,[2],inactive
C1CCCC1,Potency,[1],inactive
same,Potency,[2],inactive
CNCc1ccccc1,Potency,[1],inactive
COCCOCCOCCO,Potency,[1],inactive
CNCCc1ccccn1,Potency,[1],inactive
same,Potency,[2],inactive
COC(=O)[C@H](Cc1ccccc1)NC(=O)[C@@H](N)CC(=O)O,Potency,[1],inactive
CCCNC(=O)NS(=O)(=O)c1ccc(Cl)cc1,Potency,[1],inactive
CC(CN(CCN(CC(C)OCCO)CC(C)OCCO)CC(C)OCCO)OCCO (stereo unspecified),Potency,[1],inactive
NC1CCN(c2cccc(Cl)n2)CC1,Potency,[1],inactive
C=CCCCCCCCCO,Potency,[1],inactive
CC(C)CCOC(=O)c1ccc(N(C)C)cc1,Potency,[1],inactive
same,Potency,[2],inactive
CC1CC(OC(=O)c2ccccc2O)CC(C)(C)C1 (stereo unspecified),Potency,[1],inactive
same,Potency,[2],inactive
CCCCN=C(N)N=C(N)N,Potency,[1],inactive
CC1(C)SC(C)(C)SC(C)(C)S1,Potency,[1],inactive
same,Potency,[2],inactive
CCCCCCC=O,Potency,[1],inactive
same,Potency,[2],inactive
CC1=CCC2C(C1)C2(C)C (stereo unspecified),Potency,[1],inactive
CC(C)=CCC/C(C)=C/CC/C(C)=C/CCC(=O)OC/C=C(\C)CCC=C(C)C,Potency,[1],inactive
same,Potency,[2],inactive
O=C(N[C@H](CO)[C@H](O)c1ccc([N+](=O)[O-])cc1)C(Cl)Cl,Potency,[1],inactive
Cc1ccc2c(ccc3ccccc32)c1,Potency,[1],inactive
Cc1nc(-c2ccccn2)ncc1C(=O)Nn1cc(C)c2cc(F)ccc21,Potency,[1],inactive
CC[N+](CC)(CC)Cc1ccccc1,Potency,[1],inactive
same,Potency,[2],inactive
COc1ccccc1OCC(O)COC(N)=O (stereo unspecified),Potency,[1],inactive
same,Potency,[2],inactive
CCC(=O)O[C@H]1[C@H](O[C@@H]2[C@@H](C)[C@H](O[C@H]3C[C@@](C)(OC)[C@@H](O)[C@H](C)O3)[C@@H](C)C(=O)O[C@H](CC)[C@@](C)(O)[C@H](O)[C@@H](C)C(=O)[C@H](C)C[C@@]2(C)O)O[C@H](C)C[C@@H]1N(C)C,Potency,[1],inactive
same,Potency,[2],inactive
c1ccc2cnncc2c1,Potency,[1],inactive
same,Potency,[2],inactive
COc1ccc(CCC(=O)c2c(O)cc(O[C@@H]3O[C@H](CO)[C@@H](O)[C@H](O)[C@H]3O[C@@H]3O[C@@H](C)[C@H](O)[C@@H](O)[C@H]3O)cc2O)cc1O,Potency,[1],inactive
same,Potency,[2],inactive
Cc1ccc(C(=O)O)o1,Potency,[1],inactive
same,Potency,[2],inactive
CC1CC(OC(=O)C(O)c2ccccc2)CC(C)(C)N1C (stereo unspecified),Potency,[1],inactive
same,Potency,[2],inactive
O=C1c2ccccc2C(=O)C1c1ccc(Br)cc1,Potency,[1],inactive
same,Potency,[2],inactive
COCCOC(=O)CC#N,Potency,[1],inactive
same,Potency,[2],inactive
CC(C)c1ccc(C(C)C)cc1,Potency,[1],inactive
same,Potency,[2],inactive
CCCCN(CCN(CCCC)C(=O)N1CCOCC1)C(=O)N1CCOCC1,Potency,[1],inactive
same,Potency,[2],inactive
COc1ccc(-c2nc3ccc(C4=NNC(=O)CC4C)cc3[nH]2)cc1 (stereo unspecified),Potency,[1],inactive
same,Potency,[2],inactive
C=CC(C)(C)O,Potency,[1],inactive
same,Potency,[2],inactive
Cc1cc(=O)n(-c2ccccc2)n1C,Potency,[1],inactive
same,Potency,[2],inactive
CN1C(=O)N(C)C(O)C1O (stereo unspecified),Potency,[1],inactive
same,Potency,[2],inactive
Nc1nc2ccc(OC(F)(F)F)cc2s1,Potency,[1],inactive
same,Potency,[2],inactive
O=C(CCN1CCC(c2ccccc2)C1)c1ccc2c(c1)OCCO2 (stereo unspecified),Potency,[1],inactive
same,Potency,[2],inactive
O=C1NC(=O)c2cc([N+](=O)[O-])ccc21,Potency,[1],inactive
same,Potency,[2],inactive
Cc1cc(NS(=O)(=O)c2ccc(N)cc2)no1,Potency,[1],inactive
same,Potency,[2],inactive
C[C@]12CC[C@@H]3c4ccc(O)cc4CC[C@H]3[C@@H]1CC[C@@H]2O,Potency,[1],inactive
same,Potency,[2],inactive
O=C1c2ccccc2C(=O)c2c(Cl)cccc21,Potency,[1],inactive
same,Potency,[2],inactive
CC1=C(/C=C/C(C)=C/C=C/C(C)=C/CO)C(C)(C)CCC1,Potency,[1],inactive
same,Potency,[2],inactive
Clc1ccc(C(Cn2ccnc2)OCc2ccsc2Cl)c(Cl)c1 (stereo unspecified),Potency,[1],inactive
same,Potency,[2],inactive
CC(=O)OC(C)c1ccccc1 (stereo unspecified),Potency,[1],inactive
same,Potency,[2],inactive
CC(=O)Nc1ccccc1C,Potency,[1],inactive
same,Potency,[2],inactive
CN/C(=C\[N+](=O)[O-])NCCSCc1csc(CN(C)C)n1,Potency,[1],inactive
same,Potency,[2],inactive
CCCS(=O)c1ccc2nc(NC(=O)OC)[nH]c2c1 (stereo unspecified),Potency,[1],inactive
same,Potency,[2],inactive
CC(=O)OC(C(=O)c1ccccc1)c1ccccc1 (stereo unspecified),Potency,[1],inactive
same,Potency,[2],inactive
Oc1c(Br)cc(Br)c2cccnc12,Potency,[1],inactive
same,Potency,[2],inactive
Oc1cccc2ccccc12,Potency,[1],inactive
same,Potency,[2],inactive
O=CN(CCO)CCO,Potency,[1],inactive
same,Potency,[2],inactive
Cc1ccc(C(=O)C(=O)O)cc1C,Potency,[1],inactive
same,Potency,[2],inactive
COc1cccc2c1C(=O)c1c(O)c3c(c(O)c1C2=O)C[C@@](O)(C(=O)CO)C[C@@H]3O[C@H]1C[C@H](N)[C@H](O)[C@H](C)O1,Potency,[1],inactive
same,Potency,[2],inactive
CCCCCCC(=O)c1ccccc1,Potency,[1],inactive
same,Potency,[2],inactive
CCC(N)(CO)CO,Potency,[1],inactive
same,Potency,[2],inactive
CS(=O)(=O)c1ccc(-c2cn3ccccc3n2)cc1,Potency,[1],26.6 µM (active)
same,Potency,[2],inactive
Cc1ccc(=O)n(-c2ccccc2)c1,Potency,[1],inactive
same,Potency,[2],inactive
CC(C)(C)c1nnc(NS(=O)(=O)c2ccccc2)s1,Potency,[1],inactive
same,Potency,[2],inactive
O=C(O)CCCCCCCCCC(=O)O,Potency,[1],inactive
same,Potency,[2],inactive
OC(CCN1CCCCC1)(c1ccccc1)c1ccccc1,Potency,[1],inactive
same,Potency,[2],inactive
O=S(=O)(c1ccc(OCc2ccccc2)cc1)c1ccccc1O,Potency,[1],inactive
same,Potency,[2],inactive
CCC(CC)Nc1ccc(C)c(C)c1,Potency,[1],inactive
same,Potency,[2],inactive
